Data: PubChem BioAssay (NCATS)
Records with an inconclusive call do not appear. Values without a mark were called inactive. Calls of active or inactive are those of the source. Calls come from the whole dose curve; as a rule, active = well fitted cell-killing curve with a large enough effect; inconclusive = small, poorly fitted or top-dose-only effect, or effect the other way; inactive = no such curve, though single readings can be large or run the other way.

assay: Quantitative highthroughput screen to assess conditional lethalithy of SEM cells grown in Human Plasma-Like Medium with dialyzed fetal bovine serum (HPLM+ds) (AID 1963882); settings: SEM B-ALL cells in HPLM+ds, CellTiter-Glo viability, 48 h; series mostly up to 45.8 µM; viability: at the top concentration
Procedure, shortened: (§1)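 Each medium arm—HPLM with 10% dialyzed FBS, or RPMI1640 with 5 mM glucose and 10% untreated or dialyzed FBS—was screened against an 11-point, 3-fold compound titration for 48 h at 37 °C, with CellTiter-Glo luminescence as endpoint.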
Note: nearly all actives have a fitted effect of over 35% in size.
Potency is the fitted concentration of half-maximal effect.

| SMILES | viability [%] | Potency |
| --- | --- | --- |
| CC(=Cc1ccccc1)C=C1SC(=S)N(CC(=O)O)C1=O | 105 |  |
| CC(=O)N1CCN(c2ccc(OCc3nn(C)c(C)c3-c3cccc4c(CCCOc5cccc6ccccc56)c(C(=O)O)n(Cc5cccnc5)c34)cc2)CC1 | 99.6 |  |
| COc1ccc(Nc2nccc(NCCO)n2)cc1 | 82.7 |  |
| C[C@@]12C[C@@]3(O)O[C@@H](O1)[C@]1(COC(=O)c4ccccc4)[C@@H]3C[C@@]12O[C@@H]1O[C@H](CO)[C@@H](O)[C@H](O)[C@@H]1O | 92.2 |  |
| Cc1[nH]c(C=C2C(=O)Nc3ccc(S(=O)(=O)Cc4c(Cl)cccc4Cl)cc32)c(C)c1C(=O)N1CCC[C@H]1CN1CCCC1 |  | 2.35 µM (active) |
| O=c1c(-c2ccc(O)cc2)coc2cc(O[C@@H]3O[C@H](CO)[C@H](O)[C@H](O)[C@H]3O)ccc12 |  | 14.8 µM (active) |
| COc1ccc(-c2oc3c(CC=C(C)C)c(OC4O[C@H](CO)[C@@H](O)[C@H](O)[C@@H]4O)cc(O)c3c(=O)c2OC2O[C@@H](C)[C@H](O)[C@@H](O)[C@@H]2O)cc1 (stereo partly drawn) |  | 18.7 µM (active) |
| CCOC(=O)O[C@]1(C(=O)OCCl)CC[C@@H]2[C@H]3CCC4=CC(=O)C=C[C@]4(C)[C@@H]3[C@@H](O)C[C@@]21C | 106 |  |
| N#Cc1ccc(NC(=O)Nc2ccccc2Br)c2n[nH]nc12 | 98.9 |  |
| CC(=O)N[C@H]1[C@@H]([C@H](O)[C@H](O)CO)OC(C(=O)O)=C[C@@H]1N=C(N)N | 86.2 |  |
| COC1CCC(C(=O)c2ccc3nc4c(cc3c2)CCCO4)CC1 (stereo not drawn) | 82.8 |  |
| Cc1cccc(N(C)C(=S)Oc2ccc3ccccc3c2)c1 | 94 |  |
| Cc1oncc1C(=O)Nc1ccc(C(F)(F)F)cc1 | 85.1 |  |
| CC1(C)[C@H]2CC[C@]3(C)[C@@H](C(=O)C=C4[C@@H]5C[C@@](C)(C(=O)O)CC[C@]5(C)CC[C@]43C)[C@@]2(C)CC[C@@H]1O | 96 |  |
| CC(Cc1ccc(O)c(O)c1)(NN)C(=O)O (stereo not drawn) | 74.7 |  |
| Cc1c(C)c2c(c(C)c1O)CCC(C)(COc1ccc(CC3SC(=O)NC3=O)cc1)O2 (stereo not drawn) |  | 16.6 µM (active) |
| C[C@H](NCc1ccc2c(c1)nc(NC(=O)c1ccc(-c3cn[nH]c3)s1)n2CCc1ccccc1)C(C)(C)C |  | 0.469 µM (active) |
| CC(=O)O[C@]1(C(C)=O)CC[C@@H]2[C@@H]3C[C@H](C)C4=CC(=O)CC[C@]4(C)[C@H]3CC[C@@]21C | 112 |  |
| O=C1c2c(O)cc(O)cc2O[C@H](c2cc(O)c(O)c(O)c2)[C@H]1O |  | 3.72 µM (active) |

assay: Quantitative highthroughput screen to assess conditional lethalithy of SEM cells grown in RPMI1640 with unreated serum (RPMI+s) (AID 1963883); settings: SEM B-ALL cells, CellTiter-Glo viability, 48 h; series mostly up to 45.8 µM; viability: at the top concentration;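 for viability: 100% = DMSO wells and 0% = empty wells without cells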
Procedure, shortened: as §1

| SMILES | viability [%] | Potency |
| --- | --- | --- |
| COc1ccc(Nc2nccc(NCCO)n2)cc1 | 107 |  |
| C[C@@]12C[C@@]3(O)O[C@@H](O1)[C@]1(COC(=O)c4ccccc4)[C@@H]3C[C@@]12O[C@@H]1O[C@H](CO)[C@@H](O)[C@H](O)[C@@H]1O | 86.1 |  |
| CC(=O)NCCC(=O)N[C@@H](CCC(N)=O)C(=O)N[C@@H](CO)C(=O)N[C@@H](CCC(N)=O)C(=O)N[C@@H](CCC(N)=O)C(=O)N[C@H](C(=O)N[C@@H](Cc1ccccc1)C(=O)N[C@]1(C)CCCCCCC=CCCC[C@@](C)(C(=O)N[C@@H](CCC(N)=O)C(=O)N[C@@H](CC(N)=O)C(N)=O)NC(=O)[C@H](CC(C)C)NC(=O)[C@H](CC(C)C)NC(=O)[C@@H](CCCNC(=N)N)NC(=O)[C@H](Cc2c[nH]c3ccccc23)NC(=O)[C@H](CC(C)C)NC(=O)[C@H](CC(N)=O)NC1=O)[C@H](C)O |  | 0.833 µM (active) |
| CC(=O)N[C@@H]1[C@H](O[C@@H]2c3ccc(c(Cl)c3)Oc3cc4cc(c3O[C@H]3O[C@H](CO)[C@@H](O)[C@H](O)[C@H]3NC(=O)CCCCCCCC(C)C)Oc3ccc(cc3Cl)C[C@H]3NC(=O)[C@H](N)c5ccc(O)c(c5)Oc5cc(O)cc(c5)[C@H](NC3=O)C(=O)N[C@H]4C(=O)N[C@H]3C(=O)N[C@@H]2C(=O)N[C@@H](C(=O)O)c2cc(O)cc(O[C@H]4O[C@H](CO)[C@@H](O)[C@H](O)[C@H]4O)c2-c2cc3ccc2O)O[C@H](CO)[C@@H](O)[C@@H]1O | 102 |  |
| COc1ccc(-c2oc3c(CC=C(C)C)c(OC4O[C@H](CO)[C@@H](O)[C@H](O)[C@@H]4O)cc(O)c3c(=O)c2OC2O[C@@H](C)[C@H](O)[C@@H](O)[C@@H]2O)cc1 (stereo partly drawn) |  | 13.2 µM (active) |
| CCOC(=O)O[C@]1(C(=O)OCCl)CC[C@@H]2[C@H]3CCC4=CC(=O)C=C[C@]4(C)[C@@H]3[C@@H](O)C[C@@]21C | 96.5 |  |
| O=C(c1ccc(C=Cc2n[nH]c3ccccc23)cc1)N1CCNCC1 |  | 0.166 µM (active) |
| N#Cc1ccc(NC(=O)Nc2ccccc2Br)c2n[nH]nc12 | 79.9 |  |
| O=C(C=Cc1ccc(O)cc1)c1ccc(O)cc1O |  | 18.7 µM (active) |
| COc1ccc(-c2c(-c3ccc(O)cc3O)n[nH]c2C)cc1 |  | 19.1 µM (active) |
| COc1ccc(-c2coc3cc(O)cc(O)c3c2=O)cc1 | 95.1 |  |
| Cc1cccc(N(C)C(=S)Oc2ccc3ccccc3c2)c1 | 84.3 |  |
| N=C1SC(=Cc2ccc(-c3ccc4c(c3)C(=O)NC4=O)o2)C(=O)N1c1ccc(Br)cc1 |  | 13.2 µM (active) |
| CC(C)(C(=O)NCC(F)(F)C(F)(F)F)C(=O)N[C@@H]1C(=O)Nc2ccccc2-c2ccccc21 |  | 16.6 µM (active) |
| Cc1oncc1C(=O)Nc1ccc(C(F)(F)F)cc1 | 72.9 |  |
| CC1(C)[C@H]2CC[C@]3(C)[C@@H](C(=O)C=C4[C@@H]5C[C@@](C)(C(=O)O)CC[C@]5(C)CC[C@]43C)[C@@]2(C)CC[C@@H]1O | 85.6 |  |
| O=c1[nH]c(=O)n([C@H]2C[C@@H](O)[C@@H](CO)O2)cc1C=CBr | 105 |  |
| C[C@H](NCc1ccc2c(c1)nc(NC(=O)c1ccc(-c3cn[nH]c3)s1)n2CCc1ccccc1)C(C)(C)C |  | 0.526 µM (active) |
| CC(=O)O[C@]1(C(C)=O)CC[C@@H]2[C@@H]3C[C@H](C)C4=CC(=O)CC[C@]4(C)[C@H]3CC[C@@]21C | 86.3 |  |
